ugtP null kill: compounds lethal to S. aureus RN4220 ugtP deletion mutant. growth inhibition, % (test concentration not listed). OD600 growth, 16 h. 330,000 compounds, 0.54% hits. AID 1259309; in the data active = growth inhibition above about 68%;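 also: plate controls were untreated wells for no effect and antibiotic for full effect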
RN4220 kill: S. aureus RN4220 growth inhibition | AID 1259311 | OD600, 16 h | 330,000 compounds, 0.33% hits | inhibition, % (test concentration not listed); in the data active = inhibition above about 85%;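 also: plate controls were untreated cells for no effect and reference antibiotic for full effect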
CCHFV vOTU inh: blocks the CCHF virus ovarian tumor domain protease; inhibition, % at 11.5 µM; 370,000 compounds, 0.55% hits; CCHFV vOTU protease, Pep-AMC fluorescence; in the data active = inhibition above about 30%; also: 0% = vehicle wells with enzyme and 100% = no enzyme wells
Mtb hypoxia inh: Mtb hypoxia fluorescent reporter inhibition | fluorescence inhibition, % (concentration not given with the values) | 300,000 compounds, 0.1% hits | M. tuberculosis hypoxia-regulated fluorescent reporter, fluorescence | AID 1159583; in the data active = fluorescence inhibition mostly above about 23%, no sharp cut-off; inactive = mostly below about 17%
PriA SSB inh: K. pneumoniae PriA-SSBct interaction inhibition; inhibition, % at 33 µM; 430,000 compounds, 0.6% hits; AlphaScreen SSBct-PriA binding, biotinylated peptide; AID 1272365; in the data active = inhibition mostly above about 37%, no sharp cut-off; inactive = mostly below about 20%;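 also: plate controls were negative control peptide for no effect and reference peptide for full effect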
An asterisk follows results filed as active; i = inactive; x = not tested or not shown; ! = not active in a repeat. Sampled rows, rich in hits. Any-hit rate of the full collection: about 1.4%.

SMILES	ugtP null kill	RN4220 kill	CCHFV vOTU inh	Mtb hypoxia inh	PriA SSB inh
Cc1cc(NN=Cc2ccc(O)c(C)c2O)nc(-c2ccccc2O)n1	98.3*	99.4*	x	5.2	11.9
COc1ccc(-c2coc3cc4oc(=O)c(CC(=O)O)c(C)c4cc23)cc1	3.0	-1.4	-7.2	-16.0	-2.2
O=C(NN=Cc1ccc(Br)s1)c1cccc([N+](=O)[O-])c1	4.8	0.6	x	9.4	x
Cc1ccn(-c2ccc(Nc3ccc(NC(=O)c4ccccc4Br)cc3)nn2)n1	x	x	x	x	35.0*
COc1ccc(Cl)cc1NC(=O)CCCSc1ccc(NC(=O)C2CC2)nn1	x	x	x	x	-2.0
CCSc1ccccc1C(=O)N1CCC(Oc2ncccc2Br)CC1	x	x	x	x	-5.0
CCOC(=O)c1c(NC(=O)CN2C(=O)N(C)C3(CCCCC3)C2=O)sc(C(=O)N(C)C)c1C	-3.8	3.0	-7.3	24.7*	-13.2
CCCCOc1ccc(C(=O)NCCc2csc(-c3ccccc3)n2)cc1	x	x	x	x	-18.0
CC1(C)CC(=O)N(CC(=O)N2CCN(c3cccc(Cl)c3Cl)CC2)c2ccccc2S1(=O)=O	x	x	0.3	x	x
CCCCn1c(=O)c(C(=O)Nc2ccccc2S(N)(=O)=O)c(O)c2ccccc21	61.5	92.7*	8.9	2.7	-13.3
Cc1nn(-c2ccccc2)c(Cl)c1C=NNc1ccc(S(=O)(=O)Nc2ccccc2C(=O)O)cc1[N+](=O)[O-]	74.1	54.8	x	6.6	45.2*
Cn1cccc1/C=N\NC(=O)C1COc2ccc(C(C)(C)C)cc2O1 (centres undefined)	x	x	26.5	x	x
Cc1cc(C)c(S(=O)(=O)NCCc2ccc3c(c2)CCCN3C)cc1C	x	x	x	x	40.0*
Cn1cccc1-c1nc2ccc(NC(=O)c3ccccc3)cc2[nH]1	-2.1	-6.8	12.6	x	18.5
COc1cc(-c2nc3ccc(C)cn3c2Nc2ccc3c(c2)OCCO3)ccc1O	x	x	0.8	x	54.5*
O=S(=O)(NCCCN1CCOCC1)c1cccc2cnccc12	x	x	x	x	3.0
Brc1cccc(-n2nnnc2-c2ccc3ccccc3n2)c1	x	x	x	x	-36.0
CC(=O)NC1=C(Nc2ccc(N(C)C)cc2)C(=O)c2ccccc2C1=O	x	x	24.5	x	33.0
Cc1cccc2sc(N(CCCN(C)C)C(=O)c3nc4ccccc4s3)nc12	-5.2	4.7	-21.1	14.5	51.0*
O=C(NC(=S)Nc1ccccc1N1CCCCC1)c1ccccc1	47.8	-10.0	4.5	-1.4	4.2
O=C(N/N=C/c1ccc([N+](=O)[O-])o1)c1ccc(NS(=O)(=O)c2cccs2)cc1	x	x	19.3	x	i
O=[N+]([O-])c1ccc(N(CCO)CCO)c2c1no[n+]2[O-]	x	x	19.4	x	x
COc1cc(NC(=O)Nc2ccccc2)c(OC)cc1NC(=O)CN1CCCCC1	4.1	4.0	4.4	6.0	42.0*
O=C(NCc1cccs1)C(=O)c1cn(CC(=O)N2CCOCC2)c2ccccc12	2.4	0.6	-12.1	7.3	4.5
CON(C)C(=O)C1CN(C(C)=O)C1	x	x	x	x	-1.0
SMILES	ugtP null kill	RN4220 kill	CCHFV vOTU inh	Mtb hypoxia inh	PriA SSB inh
CCN(Cc1ccccc1)S(=O)(=O)c1ccc(C(=O)N(CCCN(C)C)c2nc3c(C)c(C)ccc3s2)cc1	-21.9	1.5	-13.1	7.4	39.0*!
C=CCN1C(=O)C(Cc2ccccc2)S/C1=N/N=C\c1ccccc1 (centres undefined)	x	x	x	x	56.0*
Cc1cccc(OCc2n(CC(=O)OC3CC(C)CCC3C(C)C)c3ccccc3[n+]2C)c1 (centres undefined)	x	x	x	x	-11.6
O=C(NN=C1C(=O)c2cccc3cccc1c23)c1ccc(Cl)cc1	91.5*	97.1*	x	3.0	-0.9
Cc1ccc2c(Nc3ccc4c(c3)OCCO4)c(C(=O)N3CCC[C@H](C)C3)cnc2n1	x	x	x	x	-9.0
O=C(Nc1nc(-c2ccccn2)cs1)c1c[n+]2cccnc2[nH]1	x	x	x	x	99.0*
CN(C)c1ccc2nc3ccc(=[N+](C)C)cc-3sc2c1	-9.0	12.8	24.4	99.4*	0.9
Nc1ccc(C2(c3ccc(N)cc3)c3ccccc3C(=O)c3ccccc32)cc1	4.5	-2.9	-3.2	7.3	-7.1
COc1cccc(-c2sc3ccc(OC)cc3c2-c2ccc(O)cc2)c1	x	x	1.5	x	6.9
O=C(COc1ccccc1)Nc1nnc(S(=O)(=O)N2CCCCCC2)s1	12.0	3.7	5.8	7.0	94.5*
COC(=O)c1cc(COc2ccc3oc(C)c(C(=O)OC(C)C)c3c2)c(C)o1	95.9*	1.8	1.5	x	-9.0
O=C1C(=O)c2cccc3cccc1c23	4.9	2.2	14.9	-2.0	-3.7
Cc1nc(N2CCN(C(=O)c3ccccc3Cl)CC2)cc(C(F)(F)F)n1	x	x	x	x	-3.0
CCOC(=O)c1oc2ccc(CNC3CCCCC3)c(Cl)c2c1C	82.3*	-1.9	-7.1	10.5	-1.9
CON/C=C(\C=Nc1ccc(F)cc1)c1ncc(C(F)(F)F)cc1Cl	91.8*	-3.1	1.0	13.3	x
COC(=O)C1=C(c2ccc(F)cc2F)CC2CCC1N2C(=O)NCCCOC(C)C (centres undefined)	-3.1	5.4	x	3.6	x
O=C(Nc1nc(-c2ccccn2)cs1)c1ccc(Cl)cc1[N+](=O)[O-]	x	x	x	x	110.0*
C=CCNC(=S)NNc1nc2c(c(=O)[nH]1)C1(CCCCC1)Cc1ccccc1-2	85.4*	-17.7	4.9	-11.6	-0.9
Cc1cc(NN=Cc2c(O)ccc3ccccc23)nc(-c2ccccc2O)n1	98.3*	99.0*	x	9.0	1.8
O=C(CNc1ccccc1)NN=Cc1ccc([N+](=O)[O-])o1	35.4	34.7	x	5.2	3.4
Cn1c(/C=C/c2ccccc2)nc2ccccc2c1=O	-6.0	7.0	-7.2	12.5	-5.9
Cc1nc2c(-c3ccc(Cl)cc3)c(C)[nH]n2c(=O)c1Cc1ccccc1	99.6*	99.7*	-4.4	6.2	-5.8
O=[N+]([O-])c1cccc(S(=O)(=O)NCCCn2ccnc2)c1	-0.9	-4.9	8.6	-1.5	52.9*
COc1ccc(C(=O)CC(=O)C(=O)Nc2ccc(C)c(Cl)c2)cc1	97.2*	78.3	-8.8	2.9	-3.8
c1ccc(C2OC3c4cccc5cccc(c45)C3N2c2ccccc2)cc1 (centres undefined)	84.4*	-6.0	10.5	0.3	-0.3
SMILES	ugtP null kill	RN4220 kill	CCHFV vOTU inh	Mtb hypoxia inh	PriA SSB inh
CCCCCCCOC(=O)C[N+](C)(C)CCOC1CC2CCC1(C)C2(C)C (centres undefined)	100.2*	100.2*	18.1	25.8	-22.7
Cc1ccc(NC(=O)C(=O)NCC2(c3cccs3)CCCC2)cc1Cl	x	x	x	x	-5.0
O=C(COc1ccccc1F)Nc1ccc2c(c1)N(C(=O)C1CCCC1)CC2	x	x	x	x	2.0
C/C=C/c1ccc(OCC(O)CN2CCN(c3cccc(Cl)c3)CC2)c(OC)c1 (centres undefined)	x	x	x	x	36.0*
CCOC(=O)c1c(-c2ccc(OC)cc2)csc1N	x	x	x	x	40.0*
O=C(Nc1ccc2c(c1)N(C(=O)C1CC1)CC2)c1ccc(Cl)c(Cl)c1	x	x	x	x	1.0
O=C(/C=C/c1cn(CC(O)CN2CCCCC2)c2ccccc12)c1ccccc1 (centres undefined)	0.7	1.9	-0.5	32.6*	22.2

Screens: PubChem, several laboratories
